Compound activity as filed in PubChem.
An excerpt weighted towards active compounds, which were near 4.1% of everything screened.
MazEF act = increases E. coli MazEF RNase cleavage of RNA | P0AE70 | FAM/BHQ RNA-DNA oligo cleavage fluorescence, 5 h | activation, % at 20 µM | 350,000 compounds, 0.32% hits; in the data active = activation above about 50%
Target sequence (P0AE70 whole entry, looked up): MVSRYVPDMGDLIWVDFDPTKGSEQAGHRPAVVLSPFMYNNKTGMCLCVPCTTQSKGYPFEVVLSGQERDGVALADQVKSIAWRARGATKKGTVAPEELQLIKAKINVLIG
Anthrax LF prot = blocks Bacillus anthracis lethal factor protease; multiplex microsphere protease cleavage assay, LF; inhibition, % at 10 µM; 360,000 compounds, 0.12% hits; also: plate controls were buffer without enzyme for full effect and enzyme alone for no effect
Autofluor counter = compound fluorescence in toxin protease inhibitor counterscreen. 360,000 compounds, 3.1% hits. compound autofluorescence counterscreen, microsphere flow cytometry; active compounds read high. fluorescence intensity (concentration not given with the values). AID 624483; in the data active = fluorescence intensity above about 16000; inconclusive = no clear call, values can overlap the other calls
BoNT-A LC inh2 = blocks Botulinum neurotoxin A light chain protease | 360,000 compounds, 0.17% hits | multiplex microsphere protease substrate cleavage, flow cytometry | AID 588499 | inhibition, % at 10 µM; also: plate controls were buffer without enzyme for full effect and enzyme alone for no effect
BoNT F protease = blocks Botulinum neurotoxin F light chain protease; inhibition, % at 10 µM; AID 588497; Multiplex microsphere protease cleavage assay, flow cytometry; 360,000 compounds, 0.22% hits; in the data active = inhibition above about 35%, passing the limit was not always enough; inconclusive = no clear call, values can overlap the other calls; also: plate controls were buffer without enzyme for full effect and enzyme alone for no effect
VHR inh abs = inhibitors of human VHR1 phosphatase (DUSP3); recombinant VHR phosphatase, pNPP absorbance; 290,000 compounds, 0.52% hits; inhibition, % at 13.3 µM; in the data active = inhibition above about 50%
Target sequence (P51452 whole entry, looked up): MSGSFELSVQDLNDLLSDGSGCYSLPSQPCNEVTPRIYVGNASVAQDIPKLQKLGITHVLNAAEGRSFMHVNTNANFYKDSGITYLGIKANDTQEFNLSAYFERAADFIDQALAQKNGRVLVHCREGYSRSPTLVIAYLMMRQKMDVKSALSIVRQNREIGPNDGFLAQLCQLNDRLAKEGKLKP
The depositor's hits bear a star; ? = inconclusive; . = not tested or not shown. Rule as the data show it, unless noted: active = inhibition above about 30%; inconclusive = no clear call, values can overlap the other calls; inactive = below that.

SMILES	MazEF act	Anthrax LF prot	Autofluor counter	BoNT-A LC inh2	BoNT F protease	VHR inh abs
c1ccc(-n2c(-c3ccncc3)nnc2-c2ccco2)cc1	0.5	-1.7	16681*	-0.1	3.9	21.7
Cc1ccc(NC(=O)CC2(CC(=O)O)CCCC2)cc1	7.2	10.9	4216	0.2	33.1	56.9*
CCOC(=O)c1c(C)[nH]c(C(=O)COC(=O)C2(C)CC2(Cl)Cl)c1C (stereo not drawn)	0.2	-1.2	23186*	0.1	-0.9	7.6
Cc1cccc(NC(=O)CN(C)S(=O)(=O)c2ccc(Br)cc2)n1	-2.7	-4.0	17225*	?	-3.8	16.1
Cc1cccc(N2CCN(C(=O)c3cc(COc4ccc(F)c(F)c4)on3)CC2)n1	-4.1	0.5	5766	0.3	4.2	51.3*
CCOc1ccc(-c2cc(C(=O)N3CCN(C)CC3)c3ccccc3n2)cc1	0.9	1.2	23119*	1.6	1.2	7.2
Cc1ccc(S(=O)(=O)N2CCCN(S(=O)(=O)c3ccc(C)c(C)c3)CC2)cc1C	-2.8	-7.1	16751*	-1.9	-3.3	13.3
COc1cccc(/C=N/Nc2ncnc3scc(-c4ccccc4)c23)c1OC	-5.7	0.5	21674*	2.3	-1.6	2.3
CCOC(=O)c1cc(NC(=O)c2ccc(OC)cc2)c(=O)oc1-c1ccccc1	-7.8	-3.7	22500*	?	-2.2	16.5
CN1C(=O)C(=Cc2ccc(N3CCCCC3)o2)C(=O)N(C)C1=S	-26.0	9.2	9734	6.6	99.9*	17.8
Cc1ccc2c(Cl)cc(Cl)c(OCC(=O)O)c2n1	0.7	4.3	5185	-0.7	-7.8	56.2*
COc1ccc([N+](=O)[O-])cc1NCc1c(F)cccc1F	3.0	2.3	3428	0.1	-7.6	.
CC1=C(C(=O)N2CCCCCC2)CC(CC(=O)NCCc2ccccn2)C(=O)N1CCCN1CCCC1=O (stereo not drawn)	.	-5.0	5596	-0.7	4.1	.
CC(NC(=O)c1cc(-c2ccc3c(c2)OCO3)nc2ccccc12)C(C)(C)C (stereo not drawn)	-34.5	0.7	21612*	0.7	-1.7	19.6
Cc1cc2ccccc2c(=O)n1CC(=O)NCC(=O)N1CCN(c2ccccc2)CC1	2.8	-2.8	23551*	-2.7	-4.6	1.5
O=C(O)c1ccc(N2C(=O)CC(N3C(=O)/C(=C/c4ccc(Cl)cc4)SC3=S)C2=O)cc1 (stereo not drawn)	-13.8	-9.1	4108	-0.9	5.0	2.6
S=c1nc(-c2ccccc2)[nH]n1-c1ccccc1	-13.3	-3.4	25268*	-5.2	-5.8	16.4
O=C(CSc1nc2ccccc2c(=O)n1NC(=O)Cc1ccccc1)NCc1ccco1	-7.5	-3.0	?	0.0	3.2	-8.9
NNC(=O)c1cc(-c2ccc(N)cc2)nc2ccc(Br)cc12	6.9	-4.6	6231	0.4	-0.3	54.1*
S=c1[nH]c2ccc(Cc3ccc4[nH]c(=S)[nH]c4c3)cc2[nH]1	7.9	-2.8	3248	2.0	-27.1	-4.9
CCSc1nc2c(c(=O)[nH]c(=O)n2C)n1CC(O)COc1ccccc1C (stereo not drawn)	13.0	-3.8	20886*	-0.8	0.6	-16.6
NC(=Nc1ccccc1)Nc1ccccc1	5.0	-13.1	3042	-1.1	5.9	11.3
COC(=O)C1(C)CCCC2(C)C3CCC(C(C)C)C(CO)C3C(CO)CC12 (stereo not drawn)	-1.5	3.8	2943	-0.6	2.8	.
CC(=O)c1cc2c(ccc3ccccc32)oc1=O	13.4	5.4	4156	-1.5	9.9	-4.9
CC(=O)c1ccc(N2CCN(C(=O)C3(S(=O)(=O)c4ccc(Cl)cc4)CC3)CC2)cc1	-4.3	-1.4	19219*	0.2	-0.3	20.0
SMILES	MazEF act	Anthrax LF prot	Autofluor counter	BoNT-A LC inh2	BoNT F protease	VHR inh abs
Cc1ccccc1OCc1nnc(SCC(=O)Nc2ccc3c(c2)oc2ccccc23)n1C	-28.5	-6.0	10804	0.0	-9.6	-8.7
COc1ccc2c(C)cc(SCC(=O)N3CCOCC3)nc2c1	-62.1	5.6	6037	1.7	36.1*	11.9
COc1ccccc1OCC(=O)Nc1ccc(C(N)=O)cc1	-10.0	-1.0	21458*	-1.6	-2.1	22.8
CCCCNC(=S)N/N=C/c1ccc(C)s1	1.6	-3.2	24604*	?	-11.6	-4.2
Cc1cc(C(=O)NCc2ccccc2)no1	1.5	-16.3	15472	13.2	16.8	-4.6
O=C(CCCOc1ccc(Cl)cc1Cl)N1CCN(c2ccccn2)CC1	-2.3	-4.9	16837*	-2.7	-3.3	22.5
NNS(=O)(=O)c1ccc2c(c1)Cc1cc(S(=O)(=O)NN)ccc1-2	154.2*	-1.8	3151	-1.9	-7.8	44.8
CCc1cccc(CC)c1NC(=O)C1CN(S(=O)(=O)c2ccccc2)CCN1S(=O)(=O)c1ccccc1 (stereo not drawn)	2.9	3.2	2655	2.1	-5.9	17.6
O=C1C2C3C=CC(C3)C2C(=O)N1c1n[nH]c(-c2ccccc2)n1 (stereo not drawn)	0.9	-10.0	23080*	-0.9	0.0	25.4
O=S(=O)(c1cccc(-c2nnc(-c3ccc(Br)cc3)o2)c1)N1CCCCCC1	4.9	-2.0	20866*	2.8	6.1	27.0
CC1(C)CC(NS(=O)(=O)c2cccc3ccccc23)CC(C)(C)N1	2.4	1.4	6347	-0.8	-0.2	55.5*
CNC(=O)N(O)C1N(/N=C/c2ccccc2OC)C(=S)SC1(C)C (stereo not drawn)	-10.6	19.5	3909	0.6	0.1	.
CC(=O)Oc1cccc2c1C(=O)c1c(OC(C)=O)cc(C(=O)O)cc1C2=O	257.0*	-11.1	5835	-0.3	-4.0	12.4
CCOC(=O)C(=CNc1ccccc1C)C(=O)OCC	0.3	-4.3	5509	-0.7	1.1	-32.6
COc1ccccc1OCC(=O)Nc1ccc(Cl)cc1	-2.7	-1.9	23170*	?	-4.4	13.3
Cc1cccc(OC(C)C(=O)Nc2ccccc2C(=O)N2CCCCC2)c1 (stereo not drawn)	5.6	-1.0	?	3.5	-1.7	16.3
CNC(=O)CSc1nnc(-c2ccco2)n1-c1ccccc1OC	-4.1	-2.2	7903	0.0	5.2	-0.4
CCOC(=O)C1=C(Cn2cnc3ccccc32)NC(=O)NC1c1cc(C)ccc1C (stereo not drawn)	5.8	-1.7	10917	-1.0	-6.0	-15.6
Cc1cc(C(=O)NNC(=O)COc2ccccc2Cl)n[nH]1	-5.1	0.7	4931	-2.0	-9.4	51.1*
CN(C)CCCOC(=O)c1sc2ccccc2c1Cl	4.5	1.2	4382	-0.2	-5.9	-23.3
COc1ccc(NC(=O)C2Cc3c(-c4ccc(Cl)cc4)ccnc3O2)cn1 (stereo not drawn)	.	-1.7	3586	-0.4	1.0	.
COc1ccc(C(CNC(=O)c2cccc(NS(=O)(=O)c3ccc(Br)cc3)c2)N(C)C)cc1 (stereo not drawn)	-1.3	-3.9	?	2.1	?	.
COc1ccc(N/C=C\C(=O)c2ccc(Br)cc2)cc1OC	8.9	-0.2	2432	-0.2	-1.4	-4.7
CC(=O)Nc1cccc(C(=O)N/N=C/c2ccc(F)cc2)c1	4.2	0.0	2169	0.3	-3.2	1.2
Cc1ccc(OCC(=O)Oc2cccc(C)c2C)cc1	-3.9	.	.	.	.	13.9
